{"source": "PubChem BioAssay (NCATS)", "note": "Results filed as inconclusive are left out. A number with no mark means an inactive call. Activity calls are given as the source filed them. The call rests on the fitted dose curve; in most records, active means well fitted cell-killing curve with a large enough effect; inconclusive means small, poorly fitted or top-dose-only effect, or effect the other way; inactive means no such curve, though single readings can be large or run the other way.", "data": [{"experiment": "MultiTox-Fluor Cytotoxicity Assay - LYMP1-002 - Dead Cells (AID 960);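 further: 0% = DMSO and 100% = tetraoctylammonium bromide; nearly all actives have a fitted effect of over 60% in size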", "conditions": "LYMP1-002 lymphoblastoid cells, dead-cell protease fluorescence; series mostly up to 46.1 µM; cytotoxicity (dead cells): at the top concentration", "excerpt": "NIH Chemical Genomics Center [NCGC]\nNIH Molecular Libraries Screening Centers Network [MLSCN]\nNational Institutes of Environmental Health Sciences [NIEHS]\nNational Toxicology Program [NTP]\nWe have developed a 1536-well cell-based assay for quantitative high throughput screening (qHTS) against a number of cell lines to determine in vitro cytotoxicity of small molecules. This particular assay uses a human lymphoblastoid cell line (LYMP1-002) purchased from Coriell Institute.\nNCGC Assay Protocol Summary:\nThe MultiTox-Fluor Cytotoxicity Assay (Promega) is a homogeneous method to simultaneously measure the relative number of live and dead cells in culture by detecting changes in cell membrane integrity. There are two fluorogenic peptide substrates in the assay reagent. Viable cells are determined when the cell-permeant substrate (GF-AFC) enters the cell and is cleaved by protease from live cells resulting in liberated fluorophore. This live-cell protease activity restricted to viable cells is proportional to cell number. The dead cells are determined by using fluorogenic cell-impermeant peptide substrate (bis-AAF-R110) which cleaved by dead cell proteases leaking from damaged cell membrane.\nUsing the MultiTox-Fluor Cytotoxicity Assay, the relative number of dead cells was measured in the lymphoblastoid cell line with complete culture medium following compound treatment for 16 hours. The assay was performed in opaque black Kalypsys 1536-well plates. In the screen, tetraoctylammonium bromide was used as positive control. Library compounds were measured for their ability to cause acute toxicity in the cell line, as reflected by an increase in dead cell protease activity, in a concentration-dependent manner. Data were normalized to the controls for basal activity (DMSO only) and 100% stimulation (15 uM tetraoctylammonium bromide). AC50 values were determined from concentration-response data modeled with the standard Hill equation.\nqHTS protocol for MultiTox-Fluor Cytotoxicity assay\n[Step] [Parameter] [Value] [Description]\n1. Reagent; 5 uL; 2500 lymphoblastoid cells/well\n2. Time; 5 hr; 37 C incubation\n4. Controls; 23 nL; Tetraoctylammonium bromide 6.4pM to 92 uM\n5. Time; 16 hr; 37 C incubation\n6. Reagent; 5 uL; MuliTox-Fluor Assay reagent\n7. Time; 60 min; Room Temperature\n8. Detection; dead-cell fluorescence (Ex/Em=485/520); EnVision plate reader\nKeywords: cytotoxicity, lymphoblastoid cell line, fluorescence, NTPHTS, NTPHTS_NCGC, NIEHS, EPA, DSSTox, MLSMR, MLSCN, NIH Roadmap, qHTS, NCGC", "units": {"cytotoxicity (dead cells)": "%"}, "values": [{"smiles": "Nc1ccc([N+](=O)[O-])cc1", "cytotoxicity (dead cells)": 26.4}, {"smiles": "Nc1ccc(Cl)cc1", "cytotoxicity (dead cells)": -4}, {"smiles": "C=CC(=O)NCNC(=O)C=C", "cytotoxicity (dead cells)": 8.64}, {"smiles": "OCCCBr", "cytotoxicity (dead cells)": 6.59}, {"smiles": "CN(C)NC(=O)CCC(=O)O", "cytotoxicity (dead cells)": 8.54}, {"smiles": "COC(C)(C)CCCC(C)C/C=C/C(C)=C/C(=O)OC(C)C", "note": "(stereo unspecified)", "cytotoxicity (dead cells)": 20.1}, {"smiles": "CCCCCCCCc1ccc(O)cc1", "cytotoxicity (dead cells)": 18.6}, {"smiles": "C1CCC(NC2CCCCC2)CC1", "outcome": "inactive"}, {"smiles": "CN(C)[C@@H]1C(=O)C(C(N)=O)=C(O)[C@@]2(O)C(=O)C3=C(O)c4c(O)cccc4[C@@](C)(O)[C@H]3[C@H](O)[C@@H]12", "cytotoxicity (dead cells)": -13.1}, {"smiles": "CC(=O)[O][Hg][c]1ccccc1", "cytotoxicity (dead cells)": -152}, {"smiles": "CCOP(=O)(NC(C)C)Oc1ccc(SC)c(C)c1", "note": "(stereo unspecified)", "cytotoxicity (dead cells)": 10.2}, {"smiles": "c1cc2ccc3cccc4ccc(c1)c2c34", "cytotoxicity (dead cells)": -13.4}, {"smiles": "O=C(O)C(Cl)Cl", "cytotoxicity (dead cells)": 25.3}, {"smiles": "Nc1ccc(Sc2ccc(N)cc2)cc1", "cytotoxicity (dead cells)": -21.7}, {"smiles": "O=[N+]([O-])c1cc([N+](=O)[O-])c2ccccc2c1", "cytotoxicity (dead cells)": 20.7}, {"smiles": "Nc1ccc(Cl)cc1N", "cytotoxicity (dead cells)": -9.92}, {"smiles": "O=C(O)COc1ccccc1", "cytotoxicity (dead cells)": -10.1}, {"smiles": "Cc1cc(O)ccc1Cl", "cytotoxicity (dead cells)": 6.74}, {"smiles": "O=[N+]([O-])c1c2ccccc2cc2ccccc12", "cytotoxicity (dead cells)": 26.3}, {"smiles": "O=[N+]([O-])c1c(Cl)c(Cl)cc(Cl)c1Cl", "cytotoxicity (dead cells)": 14.7}, {"smiles": "O=S(=O)(c1ccc(Cl)cc1)c1ccc(Cl)cc1", "cytotoxicity (dead cells)": 27.1}]}]}
